Measurements reported in PubChem BioAssay AID1259343 (VanderVen Lab, College of Veterinary Medicine, Cornell …, 2017).
The campaign covered roughly 6,200 compounds. About 2,900 (47%) were called active. So high a share suggests a set chosen from earlier hits. Some of the results follow. Unmarked numbers belong to inactive results. No stated cut-off is given here; in the data, active means inhibition above about 50%; inactive means the rest.

experiment: Mycobacterium tuberculosis growth inhibition, primary screen (AID 1259343); details: inhibition: at 10 µM, stronger effect = higher value; outcome: 10 uM

Compound	inhibition
O=S(CCCOc1ccc(F)cc1)Cc1ccc(F)cc1Cl (stereo unspecified)	89.6% (active)
O=C(Cn1ncc(Cl)c(Cl)c1=O)c1cc(F)ccc1F	-50.8%
OC(CN1CCc2ccccc2C1)Cn1c2c(c3ccccc31)CCCC2 (stereo unspecified)	66.7% (active)
CCOC(=O)CSc1nnc(CSc2cc(C)nc(N3CCCC3)n2)o1	93.2% (active)
Cc1cccc(N2CCN(CCNc3cncc(Cl)n3)CC2)c1	86.1% (active)
Cc1ccc(-c2csc3nc(C4CC4)[nH]c(=O)c23)c(C)c1	6.81%
c1csc(-c2nc(CSc3ncnc4sccc34)co2)c1	24.4%
Cc1cc(C)n(-c2nc(NC(C)C)nc(NC(C)(C)C)n2)n1	101% (active)
CCCCCCCCNC(=O)c1ccc(Br)o1	74.9% (active)
O=C1NC(=O)C(=Cc2cccs2)S1	42.2%
COc1ccc(OCCCCOc2ccccc2)cc1	27.8%
N#Cc1ccc(-c2ccc(O)cc2)cc1	96.9% (active)
COC(=O)c1ccc(NC(=O)c2ccc(Br)o2)cc1	83.8% (active)
Cc1ccc(Cn2c(C)c(C(=O)Nc3ccc(C)cc3)sc2=O)cc1	-16.4%
Fc1ccc(OCc2nc(CSc3nnnn3C3CC3)cs2)cc1	4.6%
CCOc1ccc(OCCCCOc2ccccc2C(C)=O)cc1	98% (active)
Brc1ccc(OCc2nnc(-c3cccs3)o2)cc1	42.8%
CCN1CCc2c(sc(NC(=O)c3ccc(OC)c(OC)c3)c2-c2nc3ccccc3s2)C1	28.1%
O=C(CCC(F)(F)F)N1CCC(CO)(CCc2ccccc2)CC1	25.8%
CC(C)c1cc(C(=O)N2C[C@@H]3[C@H](C2)[C@H]2CC[C@@H]3O2)cs1	-8.56%
O=c1[nH]c(=S)[nH]c2nc(-c3cccs3)cc(C(F)(F)F)c12	34.4%
O=C(NC(=S)Nc1ccc(N2CCN(C(=O)c3ccccc3)CC2)cc1)c1ccco1	99.1% (active)
FC(F)Oc1ccc(C2=NNC(=NC3CC3)SC2)cc1	18.9%
Cc1nc(-c2c[nH]c(C(=O)NC3CCC4CCCC4C3)c2)cs1 (stereo unspecified)	87.9% (active)
CCCc1cc(=O)n2[nH]cc(-c3ccccc3)c2n1	11.4%
CCc1ccc(N2C(=O)C3N=NN(Cc4cccc(C)c4)C3C2=O)cc1 (stereo unspecified)	67.8% (active)

Compound	inhibition
Cc1[nH]nc(C(=O)N(Cc2cccc(F)c2)CC2CCCO2)c1Br (stereo unspecified)	-6.44%
CC(C)(C)c1csc(NC(=O)CC2OCCc3ccsc32)n1 (stereo unspecified)	22.8%
COc1ccccc1N1CCC(CNc2cncc(Cl)n2)C1 (stereo unspecified)	85% (active)
COc1cccc(-c2ccccc2NC(=O)C2CCN(CC(C)c3ccccc3)CC2)c1 (stereo unspecified)	74.2% (active)
Cc1cc(C)cc(-c2n[nH]c(=S)o2)c1	101% (active)
O=c1[nH]c(CN2CCN(c3cc(=O)n4ccccc4n3)CC2)nc2ccccc12	68.5% (active)
O=C(CSc1ncnc2c1nnn2Cc1ccccc1)OCc1ccccc1	-35.2%
O=C(NS(=O)(=O)c1cncc(Br)c1)c1ccc(OC(F)(F)F)cc1	18.9%
Nc1ncc(Cc2cc(Cl)ccc2Cl)s1	-17.2%
O=C1C=CC(=O)N1c1cc(Cl)c(Cl)cc1Cl	11.4%
CC(=NNC(N)=S)C(C)=NNC(N)=S	54.6% (active)
O=C(O)Cc1cc(-c2ccc3c(c2)OCCO3)on1	73.2% (active)
Cc1nc(SCC(=O)N2CCCCC2C)c2c3c(sc2n1)CCCC3 (stereo unspecified)	51.5% (active)
CSc1cccc(NC(=O)Cc2csc(N3CCCC3=O)n2)c1	70.3% (active)
Cc1cc(C)nc(NN=Cc2cc(Br)cc(Br)c2O)n1	102% (active)
Clc1ccc(-c2csc(NCC3CCCO3)n2)c(Cl)c1 (stereo unspecified)	77.3% (active)
CN(CC1COc2ccccc2O1)C(=O)NCCc1ccsc1 (stereo unspecified)	-41.3%
CCc1ccc(C(=O)NCc2ccc(C#N)cc2)o1	12.2%
COCCNc1c2c(nc3c(-c4ccccc4)c(C)nn13)CCCC2	25.2%
Cc1ccc(OCc2cc(C(=O)N3CCCC3c3nc4ccccc4s3)no2)cn1 (stereo unspecified)	81.4% (active)
O=C(COc1ccc2ccccc2c1)N1CCC(Nc2ccccc2)CC1	3.84%
CCC(C(=O)Nc1cc(C2CC2)nn1-c1nc(C)cc(=O)[nH]1)c1ccccc1 (stereo unspecified)	100% (active)
O=C(O)Cc1ccc(NC(=O)c2cccc(Br)c2)cc1	89.2% (active)
Nc1ccc2c(c1)-c1ccccc1C2	-7.01%
CCCCc1nc2sc3c(NCCN4CCOCC4)ncnc3c2c2c1COC(C)(C)C2	71.5% (active)
O=C(NCCc1ccc(F)cc1)C1Cc2ccccc2O1 (stereo unspecified)	70.3% (active)

Compound	inhibition
CC(C)c1cc(=O)n2[nH]cc(-c3ccccc3)c2n1	-1.37%
Cc1cc(C)c(C)c(C(=O)/C=C/C(=O)O)c1C	85.5% (active)
COC(=O)CC(=O)N1CCC(Cc2ccc(-c3ccccc3)cc2)CC1	87% (active)
CCN(C)c1cc(N2CCN(Cc3cc4ccccc4n3C)CC2)ncn1	49.3%
NC(CCc1ccccc1)c1csc(Nc2nccc(C(F)(F)F)n2)n1 (stereo unspecified)	50.5% (active)
O=C(Nc1cccc(-c2cccc(F)c2)c1)C1CCN(CCCn2cccn2)CC1	89.5% (active)
Cc1cc2n(c1)CCn1c(C)ccc1-2	-18.7%
Cc1oc(-c2ccc(Cl)cc2)nc1CN(C)Cc1ccc2nonc2c1	31.7%
O=C(C=Cc1cccs1)NC1CCCC1	21.5%
O=S(=O)(Nc1nc2c(F)cc(F)cc2s1)c1ccc(F)cc1F	73.8% (active)
Cc1ccc(-c2cnc(C(O)c3cc(C)cc(C)c3)[nH]2)cc1 (stereo unspecified)	61.7% (active)
NC(N)=NN=C1c2ccccc2-c2ccccc21	-74.8%
N#CC(C(=O)COc1cc(F)ccc1F)c1nc2ccccc2s1 (stereo unspecified)	91.5% (active)
Cc1c(C(=O)NCc2ccccc2C(F)(F)F)sc(=O)n1Cc1cccc(C(F)(F)F)c1	18.8%
O=C(Nc1cccc(-c2cccc(Cl)c2)c1)C1CCN(C(=O)C2CCOC2)CC1 (stereo unspecified)	71% (active)
O=S(=O)(NCc1ccc2c(c1)OCO2)c1ccc(F)c(C(F)(F)F)c1	26.9%
Cc1cc(C(=O)Nc2ccn(-c3ccccc3)n2)c(C)o1	59.6% (active)
C=CCn1c2ccc(Br)cc2c2nc3ccccc3nc21	-22.9%
C=CCN=c1scc(-c2ccco2)n1N=Cc1cc(OC)ccc1O	16%
CCCCc1ccc(N2C3=[N+](CCCS3)CC2(O)c2ccc(C)cc2)cc1 (stereo unspecified)	79.3% (active)
CN(C)C(=O)N1CCC(C(=O)Nc2ccc(Oc3ccccc3)cc2)CC1	81.9% (active)
Clc1ccc(Nc2nccc3c2ncn3Cc2ccccc2)cc1	57.3% (active)
COCCc1noc(C2CC2c2ccc(C)s2)n1 (stereo unspecified)	90.7% (active)
O=C1CC(Nc2ccc3c(c2)OCCCO3)C(=O)N1CCc1ccccc1F (stereo unspecified)	53.9% (active)
Fc1cccc(Oc2ccc3c(C4CC4)noc3n2)c1	69.2% (active)
CCCC1=NN(c2nc3ccccc3s2)C(=O)C1C(C)=Nc1ccc(C(=O)OCC)cc1 (stereo unspecified)	98.8% (active)

Compound	inhibition
O=C(CCl)Nc1nc(-c2ccccc2Cl)cs1	97.7% (active)
CC(C(O)c1ccccc1)N(C)C(=O)c1ccccc1 (stereo unspecified)	1.34%
Cc1ccc(C(O)c2ncc(-c3ccc(Cl)cc3)[nH]2)cc1 (stereo unspecified)	36.3%
O=C(C1CCCC1)N1CCc2c([nH]c3ccccc23)C1c1cc(F)ccc1F (stereo unspecified)	24.3%
COCC(C)C1CCN(C(=O)CC23CC4CC(CC(C4)C2)C3)CC1 (stereo unspecified)	-13.6%
CCCC(C)c1nnc(NC(=O)c2cnc(-c3ccccn3)nc2)s1 (stereo unspecified)	-2.11%
COc1ccc(-c2[nH]ncc2CNC(=O)CC2COCCN2)cc1 (stereo unspecified)	-11.1%
COc1ccc(-c2cc(Nc3ccc(NC(=O)OC(C)(C)C)cc3)ncn2)cc1	4.04%
Cc1cc(Cl)ccc1NS(=O)(=O)c1ccc(F)c(F)c1F	23.8%
CCOc1ccc(NC(=O)CSc2nc(=O)n3ccccc3n2)cc1	2.8%
COc1ccc(Nc2ncc([N+](=O)[O-])cc2[N+](=O)[O-])cc1	inactive
Cc1ccc(-c2n[nH]c(=S)c3ccccc23)cc1	32.5%
Cc1cc(C)cc(-c2nnc(SCc3cc(C)on3)o2)c1	34.2%
CCCCCNC(=O)N1CC2C3CCC(C3)C21 (stereo unspecified)	28.6%
O=c1ccc(-c2ccc(F)cc2)nn1Cc1ccc(C(F)(F)F)cc1	20%
CCC(C)NC(=O)c1cnc(N2CCN(c3ccccc3[N+](=O)[O-])CC2)nc1OC (stereo unspecified)	2.36%
CCc1sc(C(=O)OCC(=O)N(C)CC(=O)Nc2ccc(C)cc2)cc1C	-39.5%
Oc1c(C(c2ccc(Br)cc2)N2CCCC2)cc(Cl)c2cccnc12 (stereo unspecified)	10.6%
Cc1cc(=O)[nH]c(-n2nc(C3CC3)cc2NC(=O)c2cccs2)n1	100% (active)
CNC(=O)c1ccc(CN(C)c2ccc(C(F)(F)F)cn2)cc1	56.7% (active)
Cc1cc(=O)[nH]c(-n2nc(-c3cccs3)cc2NC(=O)C2CC2)n1	2.59%
CCCCCCSC1=C(C#N)C2(CCCC2)C(C#N)C(=O)N1 (stereo unspecified)	inactive
Fc1ccc(Cl)cc1Oc1ccc2c(C3CC3)noc2n1	61.4% (active)
